Source: PubChem BioAssay (National Center for Advancing Translational Sciences (NCATS))
Only a selection was taken, and hits are over-represented in it overall.
Shiga toxin inh: Shiga toxin inhibition; actives 9.2% (n = 290,000); inhibition, % at 38.7 µM; AID 2315; Vero cells, Shiga toxin protein synthesis inhibition reporter; in the data active means inhibition mostly above about 28%, no sharp cut-off; inactive means mostly below about 43%; further: 0% is about no effect
Sm TGR block: inhibitors of Schistosoma mansoni thioredoxin glutathione reductase | AID 485364 | Q962Y6 | actives 3% (n = 360,000) | purified TGR, DTNB reduction, TNB absorbance 405 nm | Potency, µM (doses to about 114 µM), without a hit: at the highest dose activity change, negative = inhibition, hits mostly inhibitors; further: potency means the concentration at half of the fitted maximal effect; on the % scale 0 is the no-effect control and ±100 the full control effect; nearly all actives have a fitted effect of over 60% in size
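TGR 20 nM + NADPH 100 uM (dispensed conc.), cpd preinc 15 min RT; start with NADPH (500 uM addition) then DTNB (15 mM addition). Kinetic TNB absorbance, 405 nm filter. Four-parameter Hill fit across titration.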
Giardia FBPA inh: Giardia lamblia aldolase inhibition. purified Giardia FBPA. actives 0.71% (n = 290,000). A8B2U2. Potency, µM (titrated, usually from 59.6 µM), for the others: top-dose activity, negative = inhibition, usual class: inhibitors; further: potency means the concentration at half of the fitted maximal effect; on the % scale 0 is the no-effect control and ±100 the full control effect; nearly all actives have a fitted effect of over 55% in size
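40 nM FBPA preincubated 10 min at RT with compound (up to 57.5 uM final), then substrate plus GAPDH/TPI/NAD/arsenate coupling and diaphorase/resazurin added. Fluorescence read after 20 min at RT, 525/598 nm.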
Tb PYK inh: inhibitors of Trypanosoma brucei pyruvate kinase. Q57TT1. TbPYK enzyme, Kinase-Glo Plus ATP luminescence, 45 min. Potency, µM (highest dose often 76.8 µM), for inactives: at the top dose activity, negative = inhibition, hits mostly inhibitors. actives 0.12% (n = 410,000). AID 624173; further: potency means the concentration at half of the fitted maximal effect; on the % scale 0 is the no-effect control and ±100 the full control effect; nearly all actives have a fitted effect of over 50% in size
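Glycolytic pyruvate kinase of T. brucei was incubated with substrate, test compound and 130 uM ADP for 45 minutes at room temperature. Luminescent Kinase-Glo Plus signal was measured after 10 minutes.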
LmPK inhibitor: inhibitors of Leishmania mexicana pyruvate kinase | purified LmPK, Kinase-Glo ATP luminescence, 1 h | Q27686 | actives 0.37% (n = 290,000) | AID 1721 | Potency, µM (top dose mostly 57.5 µM), without a hit: at the highest dose activity change, negative = inhibition, actives largely listed as inhibitors; further: potency means the concentration at half of the fitted maximal effect; on the % scale 0 is the no-effect control and ±100 the full control effect
Target sequence (Q27686 whole entry, looked up): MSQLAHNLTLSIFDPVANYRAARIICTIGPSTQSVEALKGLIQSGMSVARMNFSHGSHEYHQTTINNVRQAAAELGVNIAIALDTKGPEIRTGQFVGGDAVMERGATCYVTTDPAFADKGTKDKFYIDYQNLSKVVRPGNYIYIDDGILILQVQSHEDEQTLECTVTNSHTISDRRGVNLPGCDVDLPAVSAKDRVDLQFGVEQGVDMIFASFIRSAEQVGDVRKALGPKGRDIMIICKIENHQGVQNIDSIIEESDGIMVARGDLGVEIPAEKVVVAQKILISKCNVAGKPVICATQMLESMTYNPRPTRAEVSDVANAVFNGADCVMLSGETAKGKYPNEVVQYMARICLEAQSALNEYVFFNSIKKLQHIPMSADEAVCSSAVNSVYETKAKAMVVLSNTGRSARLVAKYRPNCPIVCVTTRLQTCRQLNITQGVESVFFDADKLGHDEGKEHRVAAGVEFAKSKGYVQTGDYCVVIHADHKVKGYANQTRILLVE
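Screened at intermediate enzyme activity to detect both inhibitors and activators: LmPK at 0.1 nM, with a 0.5 nM enzyme column as activation reference. PEP 0.5 mM, ADP 0.1 mM; ATP detected by luminescence after 1 h.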
Cycloheximide cs: affects cycloheximide protein synthesis inhibition readout, counter-screen | cell reporter, cycloheximide protein synthesis inhibition counterscreen | max response, % | AID 2314 | actives 12% (n = 300,000); in the data active means max response mostly above about 13%, no sharp cut-off; inactive means mostly below about 14%; further: read at 38.3 µM for the half of the compounds with a filed dose; 0% is about no effect
An asterisk follows results filed as active; ? = inconclusive; / = no result shown; ! = a repeat was not active; [ ] = dose if it differs, or a comment. Unless noted, the call rests on the fitted dose curve; in most records, active means well fitted curve in the direction sought with a large enough effect; inconclusive means small, poorly fitted or top-dose-only effect, or another doubt; inactive means no such curve, though single readings can be large; an effect the other way counts as inactive or inconclusive.

SMILES | Shiga toxin inh | Sm TGR block | Giardia FBPA inh | Tb PYK inh | LmPK inhibitor | Cycloheximide cs
CCc1ccc(CN2CCc3nc(Nc4ccccc4)ncc3C2)cc1 | / | -1% | / | 4% | / | /
COc1ccc2ccc(O)c(CN(C)CC(=O)Nc3ccccc3C(F)(F)F)c2c1 | 16 | 1.8µM* | -11% | -16% | 2% | -4
Cc1ccc(CNc2ccc(O)cc2)cc1 | 43 | 11µM* | 3.5µM* | -28% | -10% | 24
CC(=O)N=C(N)Sc1nc2ccccc2[nH]1 | 67* | 2% | -4% | 3% | -4% | 48*
COc1ccc(C2/C=C\CN(C(=O)CC(C)(C)C)C(C)C(=O)N2Cc2ccc(F)cc2)cc1 (stereo unspecified) | -7 | / | 2% | / | / | 6
NC(=O)C1(N2CCCCC2)CCN(c2nc(-c3ccc(Br)cc3)cs2)CC1 | -28 | -21% | 0% | -20% | 6% | -14
O=C(NC1CCCC1)c1noc2c1CCCCC2 | 152* | -2% | -2% | 7% | -11% | 37*
COc1ccccc1CCc1nnc(CCC(=O)N(C)Cc2cccc3ncccc23)o1 | 27 | -13% | 1% | -2% | 2% | 12
c1cnc2ccc3ncccc3c2c1 | 35 | 6% | -16% | 10% | 5% | 14
Cn1c(SCC(=O)N2CCCC2)nc2cccnc21 | -7 | 40µM* | -13% | -3% | 1% | 1
CC(C)(C)c1ccc(/C=C2\Oc3cc(O)ccc3C2=O)cc1 | 125* | -4% | -5% | 2% | 4% | 61*
Cc1oc2ncn(C)c(=O)c2c1C(=O)NC(C)c1ccccc1 (stereo unspecified) | / | -11% | / | 3% | / | /
CCN(C(=O)c1cc2cccc(OC)c2oc1=O)c1ccccc1 | 168* | 1% | 8% | 1% | -11% | 53*
COc1ccc(CSc2nc3ncccc3[nH]2)cc1 | / | 3% | / | -4% | / | /
CCNc1c(NC(=O)c2cc(OCC)c(OCC)c(OCC)c2)c(=O)oc2ccccc12 | / | 4% | / | 1% | / | /
Oc1cccc(C(Nc2nccs2)c2ccc3cccnc3c2O)c1 (stereo unspecified) | -5 | 18µM* | ? | -5% | -9% | 1
CC1(C)CC(=O)C2=C(C1)OC(N)=C(C#N)C21CCN(Cc2ccccc2)CC1 | -3 | 14µM* | -28% | -5% | 3% | -4
O=C1NC(Cc2c[nH]c3ccccc23)C(=O)N1Cc1ccccc1 (stereo unspecified) | -6 | -15% | / | -2% | -6% | -1
CCc1ccc(/C(C)=N/NC(=O)c2c[nH]c3ccccc23)s1 | 19 | -7% | / | 2% | -4% | 18*
O=C(Nc1ccccc1)Nc1ccc2ccccc2c1 | 81* | 11% | 4% | -2% | -2% | 52*
COc1cc(CC(=O)OCC(=O)c2ccc[nH]2)cc(OC)c1OC | / | / | / | 0% | / | /
COc1cccc(C(=O)/C=C/c2ccc(N3CCCCC3)c([N+](=O)[O-])c2)c1 | 60* | 3% | 0% | 0% | -4% | 29*
CCOc1cc(/C=N/NC(=O)C(=O)N/N=C/c2ccc(O)c(OCC)c2)ccc1O | 4 | -2% | 10% | 1% | -2% | -1
Cc1cc(NCCCn2ccnc2)n2ncc(-c3ccccc3)c2n1 | 18 | 3% | 4% | -12% | -4% | 9
OCCN1CCN(c2nccn3ccnc23)CC1 | / | / | / | -9% | / | /
SMILES | Shiga toxin inh | Sm TGR block | Giardia FBPA inh | Tb PYK inh | LmPK inhibitor | Cycloheximide cs
N#Cc1ccccc1NC(=O)C(=O)NCCc1csc(-c2ccc(F)cc2)n1 | / | -2% | / | 3% | / | /
C=CCn1c(-c2c[nH]c3ccccc23)n[nH]c1=S | 24 | ? | -5% | ? | 22µM* | 0
Cc1ccc(NC(=O)Nc2cc(C)on2)cc1 | 75* | 1% | -8% | 0% | -17% | 47*
Clc1c(CSc2nc3ccccc3o2)nc2sccn12 | 152* | -1% | 2% | -2% | -2% | 30*
CCN(CC)S(=O)(=O)c1ccc(/C=C/C(=O)NC2CCCCC2)cc1 | -8 | 1% | -2% | 3% | 7% | 6
CN(Cc1nc(-c2cnccn2)no1)CC(O)c1ccccc1 (stereo unspecified) | 11 | 10% | 3% | -10% | 6% | -2
O=C(/C=C/c1ccc(F)cc1)NCCC1=CCCCC1 | 117* | 5% | -1% | 6% | 6% | 33*
COc1ccc(-n2c(=O)c(C)nc3cnc(Nc4cccc(OC)c4)nc32)cc1 | / | / | -6% | -4% | / | /
Cn1c(=O)[nH]c(=O)c2c1nc(Br)n2C/C=N/NC(=O)c1ccccc1 | 55* | -9% | 1% | 0% | 0% | 39*
O=C(CSc1nnc(NC(=O)c2c(F)cccc2Cl)s1)Nc1ccccc1F | 19 | 6% | / | 3% | 4% | 8.3*
CCC1CCCCN1C(=O)CCc1nnc(Cc2c[nH]c3ccccc23)o1 (stereo unspecified) | 31* | 25µM* | 4% | -15% | 7% | 9
Cc1cc(Cl)ccc1NC(=O)CN1CCCC1 | -4 | -3% | -1% | 0% | -8% | 3
Cc1nn(Cc2ccccc2)c(Cl)c1C(=O)NCCc1ccc(Cl)cc1 | 18 | -9% | 4% | 0% | -1% | 14*
COc1ccc(Cn2c(=O)c3oc4ccccc4c3n(Cc3ccc(F)cc3)c2=O)cc1 | / | -1% | / | -3% | / | /
O=C(CCCn1c(=O)c2ccccc2n(CC(=O)Nc2ccc(F)cc2F)c1=O)NCc1ccccc1Cl | / | -1% | / | -4% | / | /
COc1ccccc1C1(O)CCN(CCCn2c3ccccc3c3ccccc32)CC1 | -28 | / | 0% | / | / | -17
CCOC(=O)CSc1nnc(NC(=O)c2cccc([N+](=O)[O-])c2)s1 | -2 | -1% | ? | -4% | -1% | -2
COc1ccc(NC(=O)Nc2nnc(Cc3ccc(F)cc3)s2)cc1 | 8 | 6% | 7% | -1% | 2% | 13
COc1ccc(-c2nc(S(=O)(=O)c3ccc(C)cc3)c(NCc3ccccc3)o2)cc1 | / | 13µM* | / | 0% | / | /
Cc1ccc(NC2=C(NCCO)C(=O)c3ccccc3C2=O)cc1 | 87* | -19% | ? | -15% | -14% | 32*
O=C(CCCCCn1c(SCc2ccncc2)nc2ccccc2c1=O)NCc1ccco1 | -8 | 45µM* | -3% | -8% | 7% | -3
O=C(NCC(=O)N(Cc1cccs1)C(C(=O)NC1CCCC1)c1ccncc1)c1ccco1 (stereo unspecified) | 9 | 0% | -19% | -5% | 7% | 1
CC(OC(=O)c1cnc2ccccc2n1)c1ccccc1Cl (stereo unspecified) | 69* | 7% | -5% | 3% | -2% | 36*
Oc1cccc(C(Nc2ccccn2)c2ccc3cccnc3c2O)c1Cl (stereo unspecified) | / | 3.2µM* | / | 87% | / | /
